Results from PubChem BioAssay (NCATS).
Results filed as inconclusive are left out. Activity calls are given as the source filed them. Calls follow the shape of the dose curve; as a rule, active = well fitted curve in the direction sought with a large enough effect; inconclusive = small, poorly fitted or top-dose-only effect, or another doubt; inactive = no such curve, though single readings can be large; an effect the other way counts as inactive or inconclusive.

Tests used:
[1] = tested on: CRL-7250; assay: Cytotoxic Profiling of Annotated Libraries Using Quantitative High-Throughput Screening (AID 1296008); conditions: Five cell lines viability, CellTiter-Glo ATP luminescence, 48-72 h; max response: stronger effect = lower value; also: nearly all actives have a fitted effect of over 60% in size; as to max response: % is scaled to controls: 0 for no effect and ±100 for the full control effect
Method in brief: (§1)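 Compounds were pin-transferred onto cells and incubated 48 or 72 hr at 37 degree Celsius, 95% humidity. CellTiter-Glo was added, plates sat 10 min at room temperature, then ATP-coupled luminescence was imaged as the viability read-out.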

[2] = tested on: HEK293; assay: as above; conditions: Five cell lines viability, CellTiter-Glo ATP luminescence, 48-72 h; max response: stronger effect = lower value
Method in brief: as §1

[3] = tested on: HaCat; assay: as above; conditions: Five cell lines viability, CellTiter-Glo ATP luminescence, 48-72 h; max response: stronger effect = lower value
Method in brief: as §1

[4] = tested on: KB-3-1; assay: as above; conditions: Five cell lines viability, CellTiter-Glo ATP luminescence, 48-72 h; max response: stronger effect = lower value
Method in brief: as §1

[5] = tested on: NIH3T3; assay: as above; conditions: Five cell lines viability, CellTiter-Glo ATP luminescence, 48-72 h; max response: stronger effect = lower value
Method in brief: as §1

[6] = tested on: HACAT; assay: qHTS assay to identify novel small-molecules to repurpose for Merkel cell carcinoma treatment (AID 1296009); conditions: MCC and control cell lines, CellTiter-Glo viability, 72 h; at 44.8 µM (top of the series) unless noted; also: nearly all actives have a fitted effect of over 60% in size
Method in brief: (§2)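 qHTS format: cells treated with library compounds in DMSO across 8 (NPC) or 11 (MIPE) concentrations. Readout after 72 hr at 37 degree celsius was CellTiter-Glo luminescence.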

[7] = tested on: HEK293T; assay: as above; conditions: MCC and control cell lines, CellTiter-Glo viability, 72 h; series mostly up to 44.8 µM
Method in brief: as §2

[8] = tested on: NIH3T3; assay: as above; conditions: MCC and control cell lines, CellTiter-Glo viability, 72 h; at 44.8 µM (top of the series) unless noted
Method in brief: as §2

[9] = tested on: C33A; assay: Primary qHTS to identify gynecologic anti-cancer compounds using libraries of approved drugs and bioactive compounds (AID 1345084); conditions: Gynecologic cancer cell panel viability, ATPlite luminescence, 48 h; series mostly up to 57.5 µM; also: % is scaled to controls: 0 for no effect and ±100 for the full control effect; nearly all actives have a fitted effect of over 55% in size
Method in brief: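 Five-point cytotoxicity, 48 h drug exposure at 37 C, 5% CO2, on cells seeded 16 h beforehand. ATP content read by ATPlite luminescence.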

CC(=O)N[C@H]1CCN(c2ccc(C3=NOC(CN[S+](=O)([O-])C(C)C)C3)cc2F)C1 (stereo not given in full)
inactive: max response [1] 3.89% | outcome [2] | outcome [3] | max response [4] -0.511% | outcome [5] | outcome [6] | Potency [7] | outcome [8] | Potency [9]

Cc1c(N2C(=O)c3ccc(C(=O)O)cc3C2=O)c(=O)n(-c2ccccc2)n1C
inactive: outcome [1] | outcome [2] | outcome [3] | outcome [4] | outcome [5] | outcome [6] | Potency [7] | outcome [8] | Potency [9]

CC1(CCC(=O)O)C(=O)C=CC23CC4CC(OC4(C)C2O)C13 (stereo not given)
inactive: max response [1] 3.62% | outcome [2] | outcome [3] | max response [4] 2.02% | outcome [5] | outcome [6] | Potency [7] | outcome [8] | Potency [9]

C/C=C/C1=CC2=C(CO1)C(=O)[C@](C)(O)[C@H](OC(=O)c1c(O)cc(OC)c(O)c1C)C2
inactive: max response [1] 2.48% | outcome [2] | outcome [3] | outcome [4] | outcome [5] | outcome [6] inactive [at 17.4 µM] | Potency [7] | outcome [8] inactive [at 17.4 µM] | Potency [9]

C[C@]1(OC(=O)/C=C/c2ccccc2)C[C@H](O)[C@]2(O)C=CO[C@@H](O[C@@H]3O[C@H](CO)[C@@H](O)[C@H](O)[C@H]3O)C12 (stereo not given in full)
inactive: outcome [1] | outcome [2] | outcome [3] | max response [4] 4.61% | outcome [5] | outcome [6] inactive [at 17.4 µM] | Potency [7] | outcome [8] inactive [at 17.4 µM] | Potency [9]

C=C1CC[C@@H]2[C@](C)(CO[C@@H]3O[C@H](CO)[C@@H](O)[C@H](O)[C@H]3O)CCC[C@@]2(C)[C@@H]1CCC1=CCOC1=O
inactive: outcome [1] | outcome [2] | outcome [3] | max response [4] 2.64% | outcome [5] | outcome [6] inactive [at 17.4 µM] | Potency [7] | outcome [8] inactive [at 17.4 µM] | Potency [9]

CC(O)C(O)/C=C/C=C/C(=O)O[C@@H]1C=C2COC(=O)[C@]2(O)[C@@]2(C)CCCC(C)(C)C12 (stereo not given in full)
inactive: max response [1] 3.05% | outcome [2] | outcome [3] | max response [4] 8.55% | outcome [5] | outcome [6] inactive [at 17.4 µM] | Potency [7] | outcome [8] inactive [at 17.4 µM] | Potency [9]

COC(=O)c1ccc(O[C@@H]2O[C@H](CO)[C@@H](O)[C@H](O)[C@H]2O)c(OC)c1
inactive: max response [1] -0.304% | outcome [2] | outcome [3] | max response [4] 4.82% | outcome [5] | outcome [6] | Potency [7] | outcome [8] | Potency [9]

COc1cc(C2c3cc(O)c(OC)cc3CC(CO)C2CO)ccc1O (stereo not given)
inactive: outcome [1] | outcome [2] | outcome [3] | outcome [4] | outcome [5] | outcome [6] | Potency [7] | outcome [8] | Potency [9]

CC1=C2C3OC(=O)C(C)C3(O)CCC2(C)CCC1=O (stereo not given)
inactive: max response [1] -29.1% | outcome [2] | outcome [3] | outcome [4] | outcome [5] | outcome [6] | Potency [7] | outcome [8] | Potency [9]

C[C@H]1C[C@H]2[C@@H]3CCC4=CC(=O)C=C[C@]4(C)[C@@]3(F)[C@@H](O)C[C@]2(C)[C@@]1(O)C(=O)COP(=O)(O)O
inactive: max response [1] 2.73% | outcome [2] | outcome [3] | outcome [4] | outcome [5] | outcome [6] | Potency [7] | outcome [8] | Potency [9]

COc1c2c(c(C)c3c1C(=O)OC3)OC1(C)CC(O)C3(O)C(C)(C)OC(=O)CCC3(C)C1C2 (stereo not given)
inactive: max response [1] -8.09% | outcome [2] | outcome [3] | max response [4] 8.81% | outcome [5] | outcome [6] inactive [at 17.4 µM] | Potency [7] | outcome [8] inactive [at 17.4 µM] | Potency [9]

O=C(O)c1ccc(CCCc2ccc(OCCc3ccc(F)cc3)cc2)o1
inactive: max response [1] -2.7% | outcome [2] | outcome [3] | outcome [4] | outcome [5] | outcome [6] | Potency [7] | outcome [8] | Potency [9]

COc1ccc(C(=O)O[C@H]2CC(C)=CC[C@@]3(C)[C@@H](OC(C)=O)C[C@@](O)(C(C)C)[C@H]23)cc1
inactive: max response [1] -4.18% | outcome [2] | outcome [3] | max response [4] 7.38% | outcome [5] | outcome [6] inactive [at 17.4 µM] | Potency [7] | outcome [8] inactive [at 17.4 µM] | Potency [9]

O=C(O[C@H]1[C@@H]2C=CO[C@@H](O[C@@H]3O[C@H](CO)[C@@H](O)[C@H](O)[C@H]3O)[C@@H]2[C@@]2(CO)O[C@@H]12)c1ccc(O)cc1
inactive: max response [1] 1.96% | outcome [2] | outcome [3] | max response [4] 3.57% | outcome [5] | outcome [6] inactive [at 17.4 µM] | Potency [7] | outcome [8] inactive [at 17.4 µM] | Potency [9]
